Measurements reported in PubChem BioAssay (NCATS).
Results filed as inconclusive are left out. Unmarked numbers belong to inactive results. The call rests on the fitted dose curve; in most records, active means well fitted inhibition curve with a large enough effect; inconclusive means small, poorly fitted or top-dose-only effect; inactive means no such curve, though single readings can be large or run the other way.

Experiment: S16 Schwann cell PMP22 intronic element firefly luciferase assay (AID 624032);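 further: plate controls were DMSO for no effect and PTC124 positive control mean for full effect; nearly all actives have a fitted effect of over 30% in size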
Conditions: S16 rat Schwann cells, PMP22 element FLuc, 24 h; series mostly up to 57.5 µM; activity change, negative = inhibition: at the top concentration
Summary of the method: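 Rat S16 Schwann cells stably carrying firefly luciferase driven by a PMP22 intronic element, in 10% FBS, treated 24 h at 37 C. ONE-Glo luminescence normalized to PTC124 control and DMSO (0%); curves classed by r2, magnitude and activity.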

Row | SMILES | activity change, negative = inhibition
1 | CCOC(=O)c1cccnc1 | -2.87%
2 | CN1CCCN=C1COC(=O)C(O)(c1ccccc1)C1CCCCC1 (stereo not drawn) | 7.16%
3 | Nc1c2c(nc3c1CCC3)CCCC2 | -4.05%
4 | COc1ccc(Cc2cnc(N)nc2N)cc1OC | 0.566%
5 | Cc1ncc(CO)c(CN)c1O | -19.1%
6 | CC(=O)N[C@@H](Cc1ccc(O)cc1)C(=O)O | 14.9%
7 | CCc1nnc(NS(=O)(=O)c2ccc(N)cc2)s1 | 2.96%
8 | CC(=O)N(CC(O)CO)c1c(I)c(C(=O)NCC(O)CO)c(I)c(C(=O)NCC(O)CO)c1I (stereo not drawn) | -2.25%
9 | CN1CCN(C(=O)C2CCCCC2)CC1 | 8.33%
10 | Nc1ncnc2c1ncn2[C@@H]1O[C@H](COP(=O)(O)O)[C@@H](O)[C@H]1O | -11.6%
11 | NS(=O)(=O)c1ccc(NC(=O)CCC(=O)O)cc1 | 16%
12 | Cc1c(NC(=O)c2cccnc2)c(=O)n(-c2ccccc2)n1C | -0.447% [at 25.7 µM]
13 | Cc1ccc(S(=O)(=O)NC(=O)NC2CCCCCCC2)cc1 | 5.36%
14 | COc1cc(C(=O)NCCCCCC(=O)O)cc(OC)c1OC | 3.23%
15 | COc1ccc2cc(CCC(C)=O)ccc2c1 | 109% [at 25.7 µM]
16 | O=C(O)c1cc(=O)c2ccccc2o1 | -11.8%
17 | OCc1ccc(Cl)cc1Cl | 5.11%

Row | SMILES | activity change, negative = inhibition
18 | CCN(CC)CC1CCCCN1CC(=O)N1c2ccccc2C(=O)Nc2cccnc21 (stereo not drawn) | 25.1%
19 | CCOc1cc(NC(C)=O)ccc1C(=O)OC | 0.836%
20 | CN1C(C)(C)CCCC1(C)C | 21.1%
21 | COc1nccnc1NS(=O)(=O)c1ccc(N)cc1 | -5.75%
22 | O=C(NCN1CCOCC1)c1cnccn1 | -16.5%
23 | CCN(CC)S(=O)(=O)c1ccc(C(=O)O)cc1 | -6.64%
24 | CC(CSC(=O)c1ccccc1)C(=O)N1C[C@@H](Sc2ccccc2)C[C@H]1C(=O)O (stereo partly drawn) | -10.6%
25 | O=C(O)COC(=O)Cc1ccccc1Nc1c(Cl)cccc1Cl | 2.64% [at 25.7 µM]
26 | O[C@@H]1CO[C@H]2[C@@H]1OC[C@@H]2O | -1.27%
27 | CCCCCCCCCCCCCCCCC(C(=O)O)C(O)(CC(=O)O)C(=O)O (stereo not drawn) | 3.71%
28 | CC(=O)SC[C@@H](Cc1ccccc1)C(=O)NCC(=O)OCc1ccccc1 | 1.29% [at 25.7 µM]
29 | NCc1ccc(S(N)(=O)=O)cc1 | 9.09% [at 25.7 µM]
30 | CCCOC(=O)c1ccc(N)cc1 | 7.11%
31 | CC[N+](C)(CC)CCOC(=O)C1c2ccccc2Oc2ccccc21 | 11.7%
32 | C[C@@H]1CCC[C@H](C)N1 | -0.669% [at 25.7 µM]
33 | Cc1cc(OI)c(C(C)C)cc1-c1cc(C(C)C)c(OI)cc1C | -22.4%
